We go through 20 molecules from PubChem BioAssay.

Experiment [1] is described as follows: antimalarial activity against Dd2 strain (AID 2302;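 active = growth inhibition above 50% at the single 2 µM test dose, taken to imply half-maximal potency below 2 µM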;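 also: 0% = DMSO untreated growth and 100% = chloroquine plus artemisinin killed control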). The following applies: P. falciparum Dd2 in RBCs, LDH growth readout, 72 h; at 2 µM; stronger effect = higher value.
Experiment [2] in a line: HepG2 cytotoxicity, primary screen, cytotoxicity control for P. falciparum antimalarial project, cell-based, ATP luminescence (AID 2303;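 active = inhibition above 50%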;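 also: 0% = DMSO wells and 100% = digitonin-killed cells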). The following applies: HepG2 viability, 24-48 h, at 10 µM, stronger effect = higher value.
The target in experiment [3] is L-lactate dehydrogenase (Plasmodium falciparum (isolate CDC / Honduras)) (UniProt Q27743). The experiment can be described thus: PfLDH activity inhibition – cell lysate, 3D7 strain, counter-screen for P. falciparum growth inhibition project (AID 2304).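 Also: 0% = vehicle and 100% = reference inhibitor.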 The settings on record: P. falciparum 3D7 crude extract, LDH APAD/NBT absorbance; at 2 µM; stronger effect = higher value. (Counterscreens check selectivity or assay interference.)

Experiment [4] in a line: inhibition of 3D7 malaria parasite growth – strain 3D7 (AID 2306).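 Also: 0% = DMSO wells and 100% = chloroquine plus artemisinin control wells.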 The settings on record: P. falciparum 3D7 erythrocytic growth, LDH absorbance, 72 h; at 2 µM; stronger effect = higher value.
Experiment [5] concerns the target Calcium-dependent protein kinase 1 (Plasmodium falciparum (isolate 3D7)) (UniProt P62344). The experiment is described as follows: PfCDPK1 kinase inhibitors, biochemical, TCAMS library (AID 1159585; cut-off not given, nearly all actives have IC50 up to about 0.98 µM;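 also: inhibitors leave more ATP so luminescence rises with inhibition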). The settings on record: recombinant PfCDPK1, Kinase-Glo ATP depletion luminescence. In general terms: Kinase-Glo reads ATP consumption through a luciferase reaction.
Experiment [6] deals with Plasmodium falciparum protein kinase 6 (PK6, PF3D7_1337100) (UniProt Q8IDW1). The experiment can be described thus: PfPK6 kinase inhibitors, biochemical, TCAMS library (AID 1159586). The settings on record: recombinant PfPK6, Kinase-Glo ATP depletion luminescence.
The target of experiment [7] is Protein kinase 7 (PK7), Plasmodium falciparum 3D7 (PF3D7_0213400) (UniProt Q7YTF7). The experiment is described as follows: inhibition of Plasmodium PK7 catalytic activity – biochemical, TCAMS antimalarial set, Kinase-Glo luminescence (AID 1159587). The settings on record: recombinant PfPK7, Kinase-Glo ATP depletion luminescence.
Experiment [8] has as its target Calcium-dependent protein kinase 4 (Plasmodium falciparum (isolate 3D7)) (UniProt Q8IBS5). The experiment can be described thus: PfCDPK4 kinase inhibitors, biochemical, TCAMS library (AID 1159588; cut-off not given, nearly all actives have IC50 up to about 0.91 µM). The settings on record: recombinant PfCDPK4, Kinase-Glo ATP depletion luminescence.

A number with no mark means an inactive call. For some of these results: Results with a measured potency or affinity are listed apart. Calls of active or inactive are those of the source. Unless noted, no rule for the calls is given here.

Protein kinase 7 (PK7), Plasmodium falciparum 3D7 (PF3D7_0213400), sequence (Q7YTF7 1-343): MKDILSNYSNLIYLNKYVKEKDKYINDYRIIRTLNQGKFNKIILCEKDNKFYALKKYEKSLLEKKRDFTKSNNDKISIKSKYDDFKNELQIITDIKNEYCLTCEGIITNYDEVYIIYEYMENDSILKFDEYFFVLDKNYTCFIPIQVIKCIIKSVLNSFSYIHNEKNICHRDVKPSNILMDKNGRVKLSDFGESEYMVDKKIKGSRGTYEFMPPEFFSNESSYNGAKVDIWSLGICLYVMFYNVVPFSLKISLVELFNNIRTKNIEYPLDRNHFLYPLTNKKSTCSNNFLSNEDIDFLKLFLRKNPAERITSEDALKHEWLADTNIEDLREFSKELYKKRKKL
Calcium-dependent protein kinase 1 (Plasmodium falciparum (isolate 3D7)), sequence (P62344 whole entry, looked up): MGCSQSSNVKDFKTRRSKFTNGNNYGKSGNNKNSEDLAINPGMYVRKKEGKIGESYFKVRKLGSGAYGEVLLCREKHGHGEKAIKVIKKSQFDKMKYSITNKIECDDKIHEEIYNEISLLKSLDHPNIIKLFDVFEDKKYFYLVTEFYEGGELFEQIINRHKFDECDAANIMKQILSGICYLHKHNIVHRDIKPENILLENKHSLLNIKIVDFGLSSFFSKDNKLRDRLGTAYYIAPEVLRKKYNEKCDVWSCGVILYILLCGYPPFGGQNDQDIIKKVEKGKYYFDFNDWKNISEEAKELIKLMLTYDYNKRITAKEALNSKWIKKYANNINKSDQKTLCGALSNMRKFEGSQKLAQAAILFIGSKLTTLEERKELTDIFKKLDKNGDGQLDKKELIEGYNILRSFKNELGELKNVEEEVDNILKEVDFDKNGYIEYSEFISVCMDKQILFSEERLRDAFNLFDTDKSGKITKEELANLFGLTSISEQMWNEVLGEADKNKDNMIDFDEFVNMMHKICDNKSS
Calcium-dependent protein kinase 4 (Plasmodium falciparum (isolate 3D7)), sequence (Q8IBS5 whole entry, looked up): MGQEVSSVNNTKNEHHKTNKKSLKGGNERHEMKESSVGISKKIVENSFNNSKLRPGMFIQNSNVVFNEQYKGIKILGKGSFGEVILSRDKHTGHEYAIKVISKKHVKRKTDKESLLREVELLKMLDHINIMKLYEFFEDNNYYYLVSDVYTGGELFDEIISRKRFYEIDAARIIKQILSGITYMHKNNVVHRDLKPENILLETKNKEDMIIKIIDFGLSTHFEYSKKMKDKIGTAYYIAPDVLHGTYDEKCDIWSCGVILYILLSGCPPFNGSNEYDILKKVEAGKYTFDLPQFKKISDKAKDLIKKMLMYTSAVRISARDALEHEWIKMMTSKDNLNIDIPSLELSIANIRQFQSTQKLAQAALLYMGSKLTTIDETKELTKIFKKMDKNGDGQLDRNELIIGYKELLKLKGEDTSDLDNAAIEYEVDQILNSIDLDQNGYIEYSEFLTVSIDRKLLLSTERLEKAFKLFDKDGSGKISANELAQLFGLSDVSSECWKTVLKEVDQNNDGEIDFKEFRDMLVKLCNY
Plasmodium falciparum protein kinase 6 (PK6, PF3D7_1337100), sequence (Q8IDW1 1-305): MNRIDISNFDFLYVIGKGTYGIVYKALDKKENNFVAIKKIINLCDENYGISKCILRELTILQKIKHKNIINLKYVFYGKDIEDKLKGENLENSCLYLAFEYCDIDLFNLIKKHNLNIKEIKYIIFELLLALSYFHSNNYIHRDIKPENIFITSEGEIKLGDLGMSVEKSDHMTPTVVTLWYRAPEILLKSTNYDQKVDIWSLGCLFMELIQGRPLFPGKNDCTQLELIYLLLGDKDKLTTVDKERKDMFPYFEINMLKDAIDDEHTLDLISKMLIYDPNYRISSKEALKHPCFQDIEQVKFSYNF
L-lactate dehydrogenase (Plasmodium falciparum (isolate CDC / Honduras)), sequence (Q27743 whole entry, looked up): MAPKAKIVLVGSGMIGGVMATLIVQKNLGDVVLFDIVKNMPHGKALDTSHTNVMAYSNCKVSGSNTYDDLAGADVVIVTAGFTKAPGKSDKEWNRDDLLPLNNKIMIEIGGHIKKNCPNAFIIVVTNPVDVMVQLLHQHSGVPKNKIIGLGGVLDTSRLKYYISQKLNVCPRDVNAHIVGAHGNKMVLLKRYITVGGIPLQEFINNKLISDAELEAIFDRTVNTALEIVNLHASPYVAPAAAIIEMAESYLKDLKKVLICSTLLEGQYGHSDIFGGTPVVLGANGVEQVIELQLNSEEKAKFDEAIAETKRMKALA

A word on the inhibition: it is the relative decrease from the control value, in per cent. For `CCCNc1ccc2nccc(CCN3CCC(NCc4ccc5c(c4)NC(=O)CS5)CC3)c2n1`, the growth inhibition in experiment [1] is 17%; in experiment [4], 94% (active). Also, the inhibition in experiment [2] was -2%; in experiment [3] it was -5%. For the same molecule, the outcome in experiment [5], in experiment [6], in experiment [7] and in experiment [8] was inactive.

Consider `CN(C)CCN(C)Cc1ccc(-c2ccc(NS(=O)(=O)c3cccc4cccnc34)cc2)cc1`, for which the growth inhibition is 16% in experiment [1] and 93% (active) in experiment [4]. Further, the inhibition was 23% in experiment [2] and -1% in experiment [3]. For the same molecule, the result in experiment [5], in experiment [6], in experiment [7] and in experiment [8] was inactive.

For the molecule `CCN(CC)CC(O)c1cc(-c2ccc(OC)cc2)nc2cc(Cl)ccc12` (stereo not given), the growth inhibition was 98% (active) in experiment [1] and 99% (active) in experiment [4]. Also, the inhibition is 12% in experiment [2] and -10% in experiment [3]. The outcome in experiment [5], in experiment [6], in experiment [7] and in experiment [8] was inactive.

Turning to `CC(C)(C)N1CCC(N(Cc2ccc(-c3ccc(C(F)(F)F)cc3)cc2)C(=O)Cn2c(CCc3cccc(F)c3F)nc(=O)c3cccnc32)CC1`, the growth inhibition in experiment [1] was 53% (active); in experiment [4], 100% (active). In addition, the inhibition in experiment [2] is 94% (active); in experiment [3], 3%. Besides, the result in experiment [5], in experiment [6], in experiment [7] and in experiment [8] was inactive.

With `Cc1ccc(NC(=O)c2ccc(N3CCC(c4ccccc4C)CC3)nc2)cc1`, the figures for the growth inhibition in experiment [1] and in experiment [4] were 72% (active) and 83% (active), respectively. The figures for the inhibition in experiment [2] and in experiment [3] were 49% and 3%, respectively. The outcome in experiment [5], in experiment [6], in experiment [7] and in experiment [8] was inactive.

With `Cc1nn(C)c(C)c1CN(Cc1nc(-c2cccc(Oc3ccccc3)c2)oc1C)C1CC1`, the growth inhibition in experiment [1] was 98% (active); in experiment [4], 101% (active). Moreover, the results for the inhibition in experiment [2] and in experiment [3] were 7% and 0%, respectively. Besides, the result in experiment [5], in experiment [6], in experiment [7] and in experiment [8] was inactive.

Regarding `CSC1=NC2(CC(c3cccc(C)c3)c3cc(Cl)c(O)cc3O2)CC(C)(C)N1` (stereo not given), the figures for the growth inhibition in experiment [1] and in experiment [4] were 73% (active) and 100% (active), respectively. The inhibition in experiment [2] is 0%; in experiment [3], 4%. In addition, the outcome in experiment [5], in experiment [6], in experiment [7] and in experiment [8] was inactive.

Regarding `COc1ccc(C(=O)N2CCC(C(=O)NC(C)c3ccc(-n4ccnc4)cc3)CC2)c2ccccc12` (stereo not given), the growth inhibition in experiment [1] was 79% (active); in experiment [4] it was 83% (active). Moreover, the figures for the inhibition in experiment [2] and in experiment [3] were 12% and -4%, respectively. Besides, the outcome in experiment [5], in experiment [6], in experiment [7] and in experiment [8] was inactive.

`CCCCCC(C)c1cc(O)c2c(c1)OC(C)(C)C=C2C1=CCN(Cc2ccccc2)CC1` (stereo not given): the growth inhibition in experiment [1] and in experiment [4] was 96% (active) throughout. The inhibition was 13% in experiment [2] and -5% in experiment [3]. Also, the outcome in experiment [5], in experiment [6], in experiment [7] and in experiment [8] was inactive.

Turning to `CN(C)c1cc(C(=O)N[C@@H](Cc2ccccc2)[C@H](O)CNC2CCCCC2)cc2[nH]ccc12`, the growth inhibition in experiment [1] is 97% (active); in experiment [4], 98% (active). Moreover, the results for the inhibition in experiment [2] and in experiment [3] were 10% and 3%, respectively. Further, the result in experiment [5], in experiment [6], in experiment [7] and in experiment [8] was inactive.

As for `COc1ccc(C(O)CNC(C)CCc2ccccc2)cc1C(F)(F)F` (stereo not given), the growth inhibition was 100% (active) in experiment [1] and 99% (active) in experiment [4]. The inhibition in experiment [2] was 3%; in experiment [3], 1%. Besides, the result in experiment [5], in experiment [6], in experiment [7] and in experiment [8] was inactive.

Turning to `O=C(Cc1ccccc1)NC(CCN1CCC(NC(=O)c2ccc(Cl)cc2)CC1)c1ccc(Cl)c(Cl)c1` (stereo not given), the growth inhibition is 23% in experiment [1] and 85% (active) in experiment [4]. Further, the results for the inhibition in experiment [2] and in experiment [3] were 17% and -2%, respectively. The outcome in experiment [5], in experiment [6], in experiment [7] and in experiment [8] was inactive.

With `O=C(c1ccc(-c2ccc(-c3nc4ccccc4[nH]3)s2)cc1)N1CCCCC1CN1CCC(O)C1` (stereo not given), the growth inhibition in experiment [1] is 55% (active); in experiment [4] it was 84% (active). The results for the inhibition in experiment [2] and in experiment [3] were 18% and 2%, respectively. Besides, the result in experiment [5], in experiment [6], in experiment [7] and in experiment [8] was inactive.

As for `C=CCc1cc(Br)ccc1OCCCOc1c(C)nc(N)nc1N`, the growth inhibition in experiment [1] is 96% (active); in experiment [4] it was 94% (active). Besides, the inhibition is 56% (active) in experiment [2] and -3% in experiment [3]. The result in experiment [5], in experiment [6], in experiment [7] and in experiment [8] was inactive.

`COc1cc2c(cc1NS(=O)(=O)c1ccc(OCc3ccc(Br)cc3)cc1)CCN(C1CCC1)CC2`: the growth inhibition in experiment [1] is 30%; in experiment [4], 94% (active). The inhibition is 36% in experiment [2] and 2% in experiment [3]. The outcome in experiment [5], in experiment [6], in experiment [7] and in experiment [8] was inactive.

Take `N#Cc1ccc(-c2nc3c(N4CCCC4)cccc3n2CCNCc2ccccc2)cc1`: the growth inhibition in experiment [1] is 99% (active); in experiment [4] it was 100% (active). Besides, the inhibition was 2% in experiment [2] and -3% in experiment [3]. Moreover, the result in experiment [5], in experiment [6], in experiment [7] and in experiment [8] was inactive.

On to `COc1ccc(CNC(=O)C2Cc3ccccc3CN2Cc2ccc3ccccc3c2)cc1` (stereo not given), for which the figures for the growth inhibition in experiment [1] and in experiment [4] were 84% (active) and 96% (active), respectively. Also, the inhibition was 15% in experiment [2] and -8% in experiment [3]. The outcome in experiment [5], in experiment [6], in experiment [7] and in experiment [8] was inactive.

`CCCCCN1CCN(Cc2cccc(NC(=O)c3ccc(Cl)c(Cl)c3)c2)CC1`: the results for the growth inhibition in experiment [1] and in experiment [4] were 33% and 90% (active), respectively. Also, the values for the inhibition in experiment [2] and in experiment [3] were 24% and 3%, respectively. In addition, the outcome in experiment [5], in experiment [6], in experiment [7] and in experiment [8] was inactive.

Take `CCCCOC(=O)C1=C(C)NC2=C(C(=O)CCC2)C1c1ccc(OC)c(Br)c1` (stereo not given): the growth inhibition in experiment [1] is 87% (active); in experiment [4], 93% (active). The inhibition is 5% in experiment [2] and -4% in experiment [3]. The outcome in experiment [5], in experiment [6], in experiment [7] and in experiment [8] was inactive.

Turning to `Cn1cccc1C(=O)C(=O)Nc1ccc(-c2ccc(-c3nc4ccc(F)cc4[nH]3)cc2)cc1`, the growth inhibition in experiment [1] was 33%; in experiment [4], 92% (active). In addition, the inhibition in experiment [2] is 44%; in experiment [3], -3%. Also, the outcome in experiment [5], in experiment [6], in experiment [7] and in experiment [8] was inactive.
